# Source: PubChem BioAssay (National Center for Advancing Translational Sciences (NCATS))
# The list is not random: actives were taken first. Their share in the collection is about 7%.
# Integrin act MD = activates integrin-mediated alleviation for muscular dystrophy | alpha7betagal myoblasts, beta-gal FDG fluorescence, 48 h | AID 624291 | Potency, µM (series often up to 38.3 µM), for the others: top-dose activation, usual class: activators | actives 0.064% (n = 350,000);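 also: potency is read from the fitted curve at half-maximal effect; 100% = response of the positive control SU9516; nearly all actives have a fitted effect of over 60% in size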
#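 Alpha7betagal+/- myoblasts (passage 13) were plated 16-24 hr, then exposed to compounds (1:260 dilution of DMSO stock) for 48 hours at 37C. After MPER lysis, β-galactosidase reporter activity was read as FDG fluorescence (ex 480/em 540) after 30 minutes.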
# S2 tox = viability counter-screen for ATXN expression inhibitors; actives 0.49% (n = 400,000); S2 cells (HEK-293 line with an ATXN2-luciferase reporter) viability, CellTiter-Fluor protease fluorescence, 24 h; Potency, µM (doses to about 56.7 µM), hits mostly cytotoxic; also: potency is read from the fitted curve at half-maximal effect; nearly all actives have a fitted effect of over 40% in size
# ATXN2 expr inh = reduces ATXN2 reporter expression in HEK-293 cells. HEK-293 ATXN2-luciferase reporter, luminescence, 24 h. Potency, µM (highest dose often 57 µM), inactives show top-dose activity change, negative = inhibition, hits mostly inhibitors. actives 0.72% (n = 360,000). AID 1745845; also: potency is read from the fitted curve at half-maximal effect; % is scaled to controls: 0 for no effect and ±100 for the full control effect; nearly all actives have a fitted effect of over 55% in size
#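 ATXN2-luciferase reporter cells (luciferase flanked by upstream and downstream ATXN2 gene portions) were treated 24 h at 37 °C with compounds at up to 57 uM. SteadyGlo luminescence gave expression; GF-AFC fluorescence gave viability.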
# D3 antag = antagonists of human D3 dopamine receptor | P35462 | D3R cells, DiscoveRx beta-arrestin luminescence, antagonist mode; hits give low values | max response, negative = inhibition, % | actives 2.5% (n = 360,000); in the data active = max response below about -50%; inconclusive = no clear call, values can overlap the other calls; also: % is scaled to controls: 0 for no effect and ±100 for the full control effect
# Target sequence (P35462 whole entry, looked up): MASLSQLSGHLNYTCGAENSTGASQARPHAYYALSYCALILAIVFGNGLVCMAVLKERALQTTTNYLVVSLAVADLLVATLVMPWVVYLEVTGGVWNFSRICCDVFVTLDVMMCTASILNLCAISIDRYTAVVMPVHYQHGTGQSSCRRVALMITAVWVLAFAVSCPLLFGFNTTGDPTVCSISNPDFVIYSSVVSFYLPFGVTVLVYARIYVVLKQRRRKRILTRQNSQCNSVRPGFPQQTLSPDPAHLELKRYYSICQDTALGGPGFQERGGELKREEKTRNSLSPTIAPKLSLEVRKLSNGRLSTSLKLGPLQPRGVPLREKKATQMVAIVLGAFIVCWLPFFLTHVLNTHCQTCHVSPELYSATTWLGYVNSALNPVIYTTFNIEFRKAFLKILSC
#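 Cells plated overnight at 1500 cells/well, then exposed to library compounds with dopamine controls for 90 minutes at 37 degrees C. DiscoveRx reagent added for 30–60 minutes at room temperature; luminescence read, quantitative HTS format.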
# IL1B secr inh = blocks inflammasome-driven IL-1 beta release. activity change, % at 57.5 µM. THP-1 LPS/ATP IL-1B secretion, AlphaLISA, 16 h; hits give low values. actives 4.7% (n = 360,000). AID 743279; in the data active = activity change below about -50%; inconclusive = mostly about -30% to -49%; also: % is scaled to controls: 0 for no effect and ±100 for the full control effect
#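 Secreted IL-1B measured by AlphaLISA bead assay after 16 h compound exposure of THP-1 cells; compounds (final up to 57.5 uM) added 1 h before LPS (250 ng/mL) and ATP (1.25 mM) stimulation; lower signal means less secretion.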
# DRD3 agonist = D3 dopamine receptor (human) agonism | max activation, % | AID 652048 | P35462 | D3R DiscoveRx beta-arrestin cells, luminescence, 90 min | actives 0.58% (n = 410,000); in the data active = max activation above about 30%; also: 0% is about no effect
#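 Agonist-mode cell screen: cells plated at 1500/well and incubated overnight at 37 °C, then exposed to library compounds for 90 min at 37 °C. Detection reagent was added for 30–60 min at room temperature, and luminescence was read.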
# * = called active by the depositor; i = inactive; ? = inconclusive; / = no result given; ! = a repeat was not active; [ ] = remark or other dose. Unless noted, calls follow the shape of the dose curve; as a rule, active = well fitted curve in the direction sought with a large enough effect; inconclusive = small, poorly fitted or top-dose-only effect, or another doubt; inactive = no such curve, though single readings can be large; an effect the other way counts as inactive or inconclusive.
SMILES,Integrin act MD,S2 tox,ATXN2 expr inh,D3 antag,IL1B secr inh,DRD3 agonist
Cc1ccc(OCc2ccc(-c3nc(C#N)c(NCc4ccccc4Cl)o3)o2)cc1,/,20µM*,?,/,/,-0.6
Cc1csc(NC(=O)c2sc3nc(-c4cccs4)ccc3c2N)n1,-5.9%,/,2.9%,51.4,-72.2*,39.4*
Cc1ccc(-c2csc(Nc3ccc(C(=O)O)cc3)[n+]2Cc2ccccc2)cc1,8.91µM*,i,22.8%,-9.5,-10.7,-13.0
Cc1no[n+]([O-])c1COc1ccc(/C=C2\NC(=S)NC2=O)cc1,-5.9%,i,-13.3%,-20.0,-53.4*,-14.8
Brc1ccc(-c2nc3ccc(Br)cn3c2Cc2ccccc2)cc1,/,?,11.3%,-1.3,-16.0,-4.5
CCn1c(O)c(N=NC2=NC(=O)CS2)c2ccccc21,-13.2%,i,16.0%,-79.5*,16.5,-16.0
Cc1cc2nn(-c3ccc(F)cc3)nc2cc1NC(=O)c1ccc(C(C)(C)C)cc1,/,?,11.7%,/,/,0.7
C=CC[C@@H](CC(=O)N[C@@H](CO)Cc1ccccc1)C(=O)NC[C@H](OC(=O)[C@@H](CC=C)Cc1ccc(F)cc1)c1ccccc1,23.2%,?,-24.8%,42.7,43.9,53.1*
CCOC(=O)Nc1ccc(S(=O)(=O)N2CCC(c3nc4ccccc4[nH]3)CC2)cc1,-14.0%,i,/,-11.8,?,2.5
CC1CCN(c2oc(-c3ccco3)nc2S(=O)(=O)c2ccccc2)CC1,-14.6%,i,7.0%,12.8,-52.6*,4.5
COc1ccccc1NC(=O)Nc1nc(C(N)CCc2ccccc2)cs1 (stereo not drawn),/,?,?,-96.0*,-29.0,-17.5
CN(CCc1cn[nH]c1)Cc1nc(Cc2ccccc2F)no1,-9.5%,i,6.8%,8.1,-2.9,7.6
CCCCn1cnc2c(SCc3ccccn3)nc(N)nc21,-2.4%,i,3.8%,2.7,-74.5*,8.4
COc1cc(OC)c(OC)cc1CN1CCCC(C(=O)N2CCCC2)C1 (stereo not drawn),-9.1%,i,6.4%,-11.5,7.6,11.2
C/C(=N\Nc1ccc([N+](=O)[O-])cc1)c1ccc(O)cc1,-37.9%,?,4.6%,-27.3,-61.5*,-8.2
Cc1ccc(N(CC(O)Cn2c3ccccc3c3ccccc32)S(C)(=O)=O)cc1 (stereo not drawn),-0.9%,i,-6.5%,5.6,-65.6*,4.1
Cc1ccc(S(=O)(=O)c2nc(-c3ccccc3Cl)oc2N2CCCCCC2)cc1,/,i,-11.6%,/,/,-8.2
CCN(CC)CCOc1c(Br)ccc2c1sc1nc3n(c(=O)c12)CCC3,0.0%,?,?,-3.1,-63.8*,-0.1
CCCCS/C(N)=N/N=C/c1cc(C)ccc1O,-24.4%,i,44.1%,-54.8*,-28.8,-11.4
CSc1ncc(-c2ccc(Cl)cc2)[nH]1,-8.2%,i,41.9%,-13.9,-8.8,-4.1
Cc1ccc(NC(=O)C2CCN(c3nn4c(=O)cc(C)nc4s3)CC2)cc1,/,i,-4.9%,/,/,-0.4
Cn1c(CCCOc2ccc(Cl)cc2Cl)nnc1SCC(=O)Nc1cccc(F)c1,-20.8%,i,1.0%,-10.6,-16.2,15.5
CCCCC(=O)C1CCN(Cc2ccccc2)CC1,-12.4%,i,1.8%,?,-17.9,-17.3
COc1ccc(C(=O)/C=C/Nc2c(C)n(C)n(-c3ccccc3)c2=O)c(OC)c1,0.3%,i,-27.1%,-16.2,-25.2,-2.7
COC(=O)C1=C(C)NC(C)=C(C(=O)OCC(C)=O)C1c1ccccc1[N+](=O)[O-] (stereo not drawn),/,?,?,/,/,-10.8
O=C(Nc1ccc(N2CCOCC2)cc1)c1cc2c(s1)CCCC2,8.5%,i,-9.4%,-2.2,-79.3*,-23.9
Cn1c(C(=O)NCCCN2CCOCC2)cc2c(=O)n(C)c3ccccc3c21,9.9%,i,-10.5%,15.3,-4.0,-1.8
